High-throughput results deposited in PubChem BioAssay by National Center for Advancing Translational Sciences (NCATS).
The full list was thinned out, with hits kept by preference.
VDR inh: Inhibitors of the vitamin D receptor (VDR): qHTS; Vitamin D3 receptor (Homo sapiens), P11473; VDR-SRC2-3 peptide fluorescence polarization, 2 h; Potency, µM, actives largely listed as inhibitors; hit rate 0.93% among 400,000; AID 504847, 2011
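Fluorescence polarization assay measuring small-molecule disruption of VDR binding to the coregulator peptide SRC2-3. Compounds were pin-transferred (23 nl) into the reagent mix and incubated 2 h at room temperature before reading.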
Glioma ERSR ind: qHTS for Inducers of the Endoplasmic Reticulum Stress Response (ERSR) in Human Glioma: qHTS; U87-MG GRP78 promoter luciferase reporter, 16 h; hit rate 0.02% among 420,000; AID 602332, 2012; Potency, µM, hits mostly activators; also: series mostly up to about 76 µM; nearly all actives have a fitted effect of over 35% in size
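Stably transfected U87-MG human glioma cells carrying a GRP78-based luminescent sensor were seeded at 1000 cells/well, pin-dosed with compounds and incubated 16 h. Luciferase reagent was then added, and end-point luminescence was read after 10 min at room temperature.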
ALOX12 inh: Primary qHTS assay for inhibitors of human arachidonate 12S-lipoxygenase (ALOX12): Round 2; Polyunsaturated fatty acid lipoxygenase ALOX12 (Homo sapiens), P18054; purified 12hLO, xylenol orange hydroperoxide absorbance; Potency, µM (series often up to 108 µM), most hits filed as inhibitors; hit rate 1.1% among 580,000; AID 1671190, 2021
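Hydroperoxide product was detected by ferrous iron/xylenol orange as the 573 to 405 nm absorbance ratio. Arachidonic acid at 40 uM (final) was turned over for 30 min at room temperature by 150 nM human 12hLO, pH 7.0 Hepes buffer, after 15 min compound preincubation.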
Sfp PPTase inh: qHTS Assay for Inhibitors of Bacillus subtilis Sfp phosphopantetheinyl transferase (PPTase); 4'-phosphopantetheinyl transferase ffp (Bacillus subtilis), Q9F4F7; Biochemical Sfp PPTase activity, qHTS; Potency, µM, actives largely listed as inhibitors; hit rate 3.5% among 310,000;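 also: the enzyme is Sfp with the accession as filed and its product quenches rhodamine fluorescence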
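Buffer: 50 mM Hepes-Na pH 7.6, 10 mM MgCl2, 0.01% Nonidet P-40, 0.01% BSA. Enzyme 15 nM, pre-exposed to compound 15 min; substrates then added and fluorescence change tracked over 30 min.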
G9a block: qHTS Assay for Inhibitors of Histone Lysine Methyltransferase G9a | Histone-lysine N-methyltransferase EHMT2 (Homo sapiens), Q96KQ7 | hit rate 8.8% among 350,000 | Potency, µM (titrated, usually from 102 µM), most hits filed as inhibitors | G9a H3K9 monomethylation, AlphaScreen, 2 h; also: nearly all actives have a fitted effect of over 75% in size
Target sequence (Q96KQ7 913-1193 limits assumed): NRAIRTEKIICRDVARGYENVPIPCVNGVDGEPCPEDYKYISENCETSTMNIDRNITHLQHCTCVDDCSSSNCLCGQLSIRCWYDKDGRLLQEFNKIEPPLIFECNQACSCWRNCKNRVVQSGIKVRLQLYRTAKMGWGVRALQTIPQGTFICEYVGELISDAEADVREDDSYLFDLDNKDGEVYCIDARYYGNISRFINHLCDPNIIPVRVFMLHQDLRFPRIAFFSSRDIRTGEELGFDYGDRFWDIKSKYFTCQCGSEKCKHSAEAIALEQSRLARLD
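Readings reflect AlphaScreen signal from monomethyl-H3K9 antibody detection. HMT at 20 nM; substrate b-H3K9 500 nM; cofactor SAM 20 uM; 2 h RT reaction; compounds tested as titrations in qHTS with 15 min preincubation.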
Of the large screens only hits and unclear results are named; the others gave an inactive call; ! = not confirmed by another sample. Calls follow the shape of the dose curve; as a rule, active = well fitted curve in the direction sought with a large enough effect; inconclusive = small, poorly fitted or top-dose-only effect, or another doubt; inactive = no such curve, though single readings can be large; an effect the other way counts as inactive or inconclusive.

O=C(NCCOc1ccc(F)cc1)C1CCC(=O)N(CCN2CCOCC2)C1 (stereo not given)	G9a block 45µM
NC(N)=N/N=C/c1cccc([N+](=O)[O-])c1	none (no result: VDR inh, Glioma ERSR ind, Sfp PPTase inh, G9a block)
COc1ccc(Nc2cc3c(cn2)CN(CCc2ccccc2)CCN3)cc1	none (no result: VDR inh, Glioma ERSR ind, Sfp PPTase inh, G9a block)
CCCCSc1nc2sc3c(c2c(=O)[nH]1)CCC3	none
CCCCn1nnc(NC(=S)NC(=O)c2cccs2)n1	ALOX12 inh inconclusive, Sfp PPTase inh inconclusive, G9a block 10µM
C[C@@H](Cc1cccc(C(F)(F)F)c1)NCCOC(=O)c1ccccc1	none (no result: ALOX12 inh)
O=C(N/N=C/C=C/c1ccco1)c1ccccc1Cl	VDR inh inconclusive, ALOX12 inh inconclusive, Sfp PPTase inh 40µM, G9a block inconclusive
CC(=O)O/N=C/c1c(N2CCOCC2)n(C)c2ccccc12	none
CCOC(=O)Cc1c(C)nc2c(-c3ccc(Cl)cc3)c(C)[nH]n2c1=O	G9a block 50µM
CCCCCCCc1n[nH]c(=S)n1Cc1ccccc1	ALOX12 inh inconclusive (no result: G9a block)
CCn1c(SC)nc2c(c1=O)SC(C)C2 (stereo not given)	none
CSCCC(NC(=O)c1ccccc1Cl)C(=O)NC1CCN(Cc2ccccc2)CC1 (stereo not given)	G9a block 1.6µM
CC(=O)NCC(=O)N1Cc2ccccc2CC2(CCCN(CC3CCNC3)C2)C1 (stereo not given)	none (no result: VDR inh, Glioma ERSR ind, Sfp PPTase inh, G9a block)
CC(Nc1nc(Nc2ccc(F)cc2)nc(SCC(N)=O)n1)c1ccccc1 (stereo not given)	ALOX12 inh inconclusive
COc1ccnc(CSC(N)=Nc2cccc(C(F)(F)F)c2)c1	VDR inh inconclusive, Sfp PPTase inh inconclusive, G9a block 45µM
O=C(Nc1cc(S(=O)(=O)Nc2ccc(Cl)cc2)ccc1N1CCCCC1)c1ccc(F)cc1	VDR inh inconclusive, ALOX12 inh inconclusive, Sfp PPTase inh 14µM, G9a block 10µM
O=C(Nc1nnc(SCCC2OCCO2)s1)C1CC(=O)N(c2ccccc2)C1 (stereo not given)	G9a block 22.4µM
CC(C)OCc1ccc(CNC(=O)CC(C)c2ccccc2)cc1 (stereo not given)	none (no result: VDR inh, Glioma ERSR ind, Sfp PPTase inh, G9a block)
COc1ccc(C(=O)NC(=S)NC2CCSC2=O)cc1 (stereo not given)	G9a block 10µM
CC(NC(=O)COc1ccc(Cl)c(Cl)c1)c1ccccc1 (stereo not given)	none (no result: VDR inh, Glioma ERSR ind, Sfp PPTase inh, G9a block)
CCn1c(CCCOc2ccc(Cl)cc2Cl)n[nH]c1=S	ALOX12 inh 25µM!, G9a block inconclusive
Cc1cccc(-[n+]2c(C)cc(C)c3c(=O)[nH]c(=O)[nH]c32)c1	G9a block 50µM
Cc1occc1C(=O)NCc1cccc(CNC(=O)c2ccoc2C)c1	Sfp PPTase inh inconclusive, G9a block 22µM (no result: ALOX12 inh)
c1cc2c(cc1CNc1ccc(N3CCOCC3)cc1)OCO2	VDR inh inconclusive, ALOX12 inh inconclusive (no result: Sfp PPTase inh, G9a block)
CCC(C)Oc1ccccc1/C=C(\C#N)c1nc2ccccc2[nH]1 (stereo not given)	none (no result: VDR inh, Glioma ERSR ind, Sfp PPTase inh, G9a block)
CN1C(=O)C2(CCN(C(=O)CCC3CCCCC3)CC2)c2ccccc21	none (no result: VDR inh, Glioma ERSR ind, Sfp PPTase inh, G9a block)
COc1cccc(-c2csc(/C(C#N)=C/c3ccccc3C(F)(F)F)n2)c1	none (no result: VDR inh, Glioma ERSR ind, Sfp PPTase inh, G9a block)
Nc1nc(N)nc(SCc2cccc(C(F)(F)F)c2)n1	none (no result: VDR inh, Glioma ERSR ind, Sfp PPTase inh, G9a block)
Cc1cc(-c2ccccc2)nc2cc(C(N)=O)nn12	G9a block 28µM
Cc1cccc(Nc2nc(-c3ccc(O)cc3O)cs2)n1	ALOX12 inh 25µM, Sfp PPTase inh inconclusive, G9a block 50µM
CN(Cc1ccccc1)C1CCN(Cc2ccccc2[N+](=O)[O-])CC1	ALOX12 inh inconclusive, Sfp PPTase inh 79µM, G9a block 18µM
COc1cccc(C(=O)NCCS(=O)(=O)N(C)C2CCCCC2)c1	G9a block 22µM (no result: Sfp PPTase inh)
CC(C#N)OC(=O)c1ccc(-c2ccccc2Cl)o1 (stereo not given)	none (no result: VDR inh, Glioma ERSR ind, Sfp PPTase inh, G9a block)
CCC(C)c1ccc2oc(-c3ccc(Cl)c(NC(C)=O)c3)nc2c1 (stereo not given)	none (no result: VDR inh, Glioma ERSR ind, Sfp PPTase inh, G9a block)
Cc1nn2c3ccccc3n(Cc3ccccc3)c2nc1=O	none
Cc1ccc(-n2c(C)c(C)c3c2ncn2nc(-c4ccncc4)nc32)cc1	none (no result: VDR inh, Glioma ERSR ind, Sfp PPTase inh, G9a block)
